{"source": "PubChem BioAssay AID602364", "about": "(National Center for Advancing Translational Sciences (NCATS), 2012)", "note": "Results filed as inconclusive are left out. Active and inactive are the calls of the source. The call rests on the fitted dose curve; in most records, active means well fitted inhibition curve with a large enough effect; inconclusive means small, poorly fitted or top-dose-only effect; inactive means flat fitted curve, though single readings scatter.", "data": [{"molecular_target": "Luciferin 4-monooxygenase (Photinus pyralis) (UniProt P08659)", "sequence (P08659 whole entry, looked up)": "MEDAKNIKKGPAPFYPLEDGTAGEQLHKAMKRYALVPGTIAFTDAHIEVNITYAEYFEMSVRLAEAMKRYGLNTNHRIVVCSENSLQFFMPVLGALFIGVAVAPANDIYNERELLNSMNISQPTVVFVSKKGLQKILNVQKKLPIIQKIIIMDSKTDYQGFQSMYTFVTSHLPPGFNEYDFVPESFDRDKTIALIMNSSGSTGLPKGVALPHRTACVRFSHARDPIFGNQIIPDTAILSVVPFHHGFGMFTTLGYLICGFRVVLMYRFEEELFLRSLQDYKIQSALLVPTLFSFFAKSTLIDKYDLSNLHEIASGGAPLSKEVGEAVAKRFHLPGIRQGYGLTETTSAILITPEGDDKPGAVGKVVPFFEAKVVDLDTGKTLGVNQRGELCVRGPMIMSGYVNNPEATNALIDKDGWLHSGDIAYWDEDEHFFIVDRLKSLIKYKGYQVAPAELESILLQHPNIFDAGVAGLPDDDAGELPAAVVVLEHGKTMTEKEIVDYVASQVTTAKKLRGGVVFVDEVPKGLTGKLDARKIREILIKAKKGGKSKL", "test": "FLuc inhibitory activity for the follow-up compounds in a biochemical assay with 1mM ATP", "settings": "purified P. pyralis luciferase, luminescence; series mostly up to 57.5 µM; activity change, negative = inhibition: at the top concentration", "description": "NCGC Assay Overview: Firefly (Photinus pyralis) luciferase is one of the most commonly used transcriptional reporters. It is considered one of the more dynamically responsive reporters - that is, responsive to changes in reporter transcription - as it requires no post-translational modifications and is enzymatically active directly after protein synthesis (Wood, 1998). With no endogenous expression in mammalian cells and without the requirement of external excitation, it offers very little background signal, thus generally providing excellent signal to background for most assays. Previous profiling work to determine the prevalence of compounds that affect FLuc enzymatic activity (PubChem AID 411) identified that ~3% of the MLSMR library (then at ~72K) inhibited FLuc. […] Of the compounds identified in this profile that inhibited FLuc, 151 compounds were selected for further analysis, in an effort to better understand their mode of inhibiting FLuc. The assay described here was to determine the activity of the compounds in a FLuc assay that contained a KM concentration of D-luciferin and a high concentration (1mM) of ATP.\nNCGC Assay Protocol Summary: Reagents: 50mM Tris acetate, pH 7.5; 10mM Mg acetate; 10uM D-luciferin (Sigma #L9504); 1mM ATP; 0.01% Tween-20; 0.05% BSA; 10nM P. pyralis luciferase (Sigma #L9506) Control compounds used were two known firefly luciferase inhibitors (3-(5-(3-chlorophenyl)-1,2,4-oxadiazol-3-yl)benzoic acid and 5-(2-fluorophenyl)-3-phenyl-1,2,4-oxadiazole), and DMSO. Three microliters containing firefly luciferase substrates in buffer (final concentrations: 50mM Tris acetate, pH 7.5, 10mM Mg acetate, 0.01% Tween-20, 0.05% BSA, 10uM D-luciferin, 1mM ATP) are dispensed into each well of a Greiner white, solid-bottom 1536-well format plate using a flying reagent dispenser (FRD). These assay plates were then treated with 23nL of compound or DMSO using a Kalypsys pin tool, which allows for delivery of a 12-point intraplate titration of each compound to the assay plate (quantitative HTS), with a final compound concentrations ranging from approximately ~60uM to 0.3nM. One microliter of firefly luciferase in […] Tris-acetate buffer was then delivered by FRD to each well for a final enzyme concentration of 10nM. Luciferase activity was then measured using a ViewLux CCD imager (PerkinElmer), with an average exposure time of 2-30 seconds (2X binning, medium/high gain).", "values": [{"smiles": "COc1ccc(C(=O)Nc2cccc(C(=O)O)c2)cc1S(=O)(=O)N1CCCC1", "Potency": "14600 nM (active)"}, {"smiles": "O=C(Nc1ccccc1C(=O)O)c1cc(S(=O)(=O)Nc2cccc(F)c2)ccc1Cl", "activity change, negative = inhibition": "-5.57% (inactive)"}, {"smiles": "Nc1ccc2nc(-c3ccccc3)sc2c1", "Potency": "36.6 nM (active)"}, {"smiles": "Cc1ccccc1C(=O)Nc1cccc(C(=O)Nc2ccccc2C(=O)O)c1", "Potency": "32600 nM (active)"}, {"smiles": "CN(C)S(=O)(=O)c1ccc(C(=O)Nc2ccccc2C(=O)O)cc1", "Potency": "32600 nM (active)"}, {"smiles": "COc1cccc(-c2nc3ccccc3s2)c1", "Potency": "326 nM (active)"}, {"smiles": "O=C(O)c1cccc(NC(=O)c2cccc(S(=O)(=O)N3CCCCC3)c2)c1", "Potency": "2310 nM (active)"}, {"smiles": "Cc1ccc(S(=O)(=O)N2CCOCC2)cc1C(=O)Nc1ccccc1C(=O)O", "activity change, negative = inhibition": "-3.63% (inactive)"}, {"smiles": "Cc1c(NS(C)(=O)=O)cccc1-c1nc2ccccc2s1", "Potency": "10300 nM (active)"}, {"smiles": "COc1ccc(-c2nc3ccccc3s2)cc1NC(=O)c1ccc(F)cc1", "activity change, negative = inhibition": "-4.53% (inactive)"}, {"smiles": "COc1ccc(NS(=O)(=O)c2cccc(C(=O)Nc3ccccc3C(=O)O)c2)cc1", "activity change, negative = inhibition": "-2.81% (inactive)"}, {"smiles": "CCOC(=O)N1CCN(CC(=O)Nc2nc3ccc(OC)cc3s2)CC1", "activity change, negative = inhibition": "-4.98% (inactive)"}, {"smiles": "O=C(Nc1ccccc1C(=O)O)c1cccc(S(=O)(=O)Nc2ccc(Br)cc2)c1", "activity change, negative = inhibition": "-5.72% (inactive)"}, {"smiles": "CCCC(=O)Nc1nc2ccc(OCC)cc2s1", "Potency": "3260 nM (active)"}, {"smiles": "Nc1ccc2nc(-c3ccc(O)cc3)sc2c1", "Potency": "183 nM (active)"}, {"smiles": "Cc1c(C)c2ccc(OCC(=O)Nc3ccccn3)c(C)c2oc1=O", "Potency": "8.2 nM (active)"}, {"smiles": "CCOc1ccc2nc(NC(=O)c3cccnc3)sc2c1", "Potency": "2060 nM (active)"}, {"smiles": "O=C(COC(=O)c1ccccc1[N+](=O)[O-])c1ccc2c(c1)OCO2", "Potency": "4.6 nM (active)"}, {"smiles": "Cn1c(N/N=C/c2cc3ccccc3nc2Cl)nc2ccccc21", "Potency": "14600 nM (active)"}, {"smiles": "CC(C)C(=O)Nc1cccc(C(=O)Nc2ccccc2C(=O)O)c1", "Potency": "11600 nM (active)"}, {"smiles": "O=C(Nc1ccccc1C(=O)O)c1ccc(Cl)c(S(=O)(=O)N2CCOCC2)c1", "Potency": "10300 nM (active)"}, {"smiles": "Nc1ccc(-c2nc3ccc(C(=O)O)cc3s2)cc1", "Potency": "65.1 nM (active)"}, {"smiles": "CC(C)c1ccc(-c2nc3ccccc3s2)cc1", "Potency": "41.1 nM (active)"}, {"smiles": "O=C(O)c1cccc(NC(=O)c2cccc(S(=O)(=O)N3CCc4ccccc4C3)c2)c1", "Potency": "18300 nM (active)"}, {"smiles": "Oc1ccc(-c2nc3ccccc3s2)c(O)c1", "Potency": "2590 nM (active)"}, {"smiles": "CCOc1ccc(C(=O)Nc2ccccc2C(=O)O)cc1", "Potency": "1830 nM (active)"}, {"smiles": "COc1ccc2nc(NC(=O)c3ccc4ncsc4c3)sc2c1", "Potency": "1460 nM (active)"}, {"smiles": "COc1ccccc1C(=O)Nc1ccc(C(=O)Nc2ccccc2C(=O)O)cc1", "activity change, negative = inhibition": "-4.84% (inactive)"}, {"smiles": "O=C(O)c1ccc(NC(=O)c2cc(S(=O)(=O)N3CCCCC3)c(Cl)cc2Cl)cc1", "activity change, negative = inhibition": "4.47% (inactive)"}, {"smiles": "Cc1ccc(C(=O)Nc2ccccc2C(=O)O)cc1S(=O)(=O)N1CCCCCC1", "Potency": "1830 nM (active)"}, {"smiles": "Cc1ccc(C(=O)Nc2cccc(C(=O)O)c2)cc1S(=O)(=O)N1CCCC1", "Potency": "461 nM (active)"}, {"smiles": "Cc1ccc(C(=O)Nc2cccc(C(=O)O)c2)cc1", "Potency": "651 nM (active)"}, {"smiles": "Cc1ccc(C(=O)Nc2cccc(C(=O)O)c2)cc1S(=O)(=O)N1CCOCC1", "Potency": "3260 nM (active)"}, {"smiles": "O=C(Nc1ccccc1C(=O)O)c1cccc(NC(=O)c2ccccc2Cl)c1", "Potency": "20600 nM (active)"}, {"smiles": "COc1ccc2nc(NC(=O)c3ccco3)sc2c1", "Potency": "183 nM (active)"}, {"smiles": "O=C(Nc1c(Cl)cc(Cl)cc1-c1nc2ccccc2s1)c1ccc(Br)o1", "activity change, negative = inhibition": "-1.44% (inactive)"}, {"smiles": "CC(C)(C)C(=O)Nc1ccc(-c2nc3ccccc3s2)cc1", "Potency": "25.9 nM (active)"}, {"smiles": "CCOc1c(Cl)cc(C(=O)Nc2ccccc2C(=O)O)cc1Cl", "Potency": "18300 nM (active)"}, {"smiles": "O=C(Nc1ccccc1C(=O)O)c1ccc(NC(=O)C2CCCCC2)cc1", "Potency": "32600 nM (active)"}, {"smiles": "COc1ccc2nc(NC(=O)c3cccs3)sc2c1", "Potency": "7300 nM (active)"}]}]}
